ALR inh = human ALR oxidase inhibition via reduced H2O2. inhibition, % (no concentration beside the values). actives 3.8% (n = 290,000). P55789. purified ALR, DTT oxidation, H2O2 HRP-luminol luminescence;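 active = mean replicate inhibition above about 79%, with every replicate also reaching it, limit read from the data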
Target sequence (P55789 whole entry, looked up): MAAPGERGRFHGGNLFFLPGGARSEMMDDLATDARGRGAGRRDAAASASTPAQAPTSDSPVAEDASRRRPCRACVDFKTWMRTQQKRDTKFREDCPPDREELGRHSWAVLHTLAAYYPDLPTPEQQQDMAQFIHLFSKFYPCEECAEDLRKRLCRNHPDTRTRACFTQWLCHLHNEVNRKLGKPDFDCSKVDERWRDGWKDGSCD
PP1 counter = counter-screen for PP5 inhibitors: inhibitors of human PP1-alpha; AID 2235; purified PP1alpha, OMFP fluorescence; inhibition, % at 6.7 µM; actives 0.9% (n = 320,000); P62136;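 active = inhibition above the mean inhibition of all tested compounds plus 3 SD, computed separately for each screening campaign, cut at about 15% in these data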
Target sequence (P62136 whole entry, looked up): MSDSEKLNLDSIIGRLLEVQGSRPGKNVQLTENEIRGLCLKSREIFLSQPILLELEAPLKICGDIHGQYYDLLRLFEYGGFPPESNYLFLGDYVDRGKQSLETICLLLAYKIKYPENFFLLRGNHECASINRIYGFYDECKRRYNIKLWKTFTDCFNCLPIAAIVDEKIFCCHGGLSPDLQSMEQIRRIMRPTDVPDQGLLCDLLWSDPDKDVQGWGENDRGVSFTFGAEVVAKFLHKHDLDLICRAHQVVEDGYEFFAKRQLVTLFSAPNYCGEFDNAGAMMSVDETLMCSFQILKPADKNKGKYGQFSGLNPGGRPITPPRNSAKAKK
Calb FLC = affects C. albicans growth with fluconazole. C. albicans CaCi-2 (fluconazole-resistant clinical isolate) + fluconazole, Alamar Blue growth, 48 h. growth inhibition, % (no concentration beside the values). actives 0.57% (n = 300,000). AID 1979;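 active = growth inhibition above about 58% in most replicates, limit read from the data, passing the limit was not always enough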;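 note: all wells also contain fluconazole at 8 µg/ml as a sub-toxic cotreatment; 0% = median of DMSO wells and 100% = median of geldanamycin control wells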
CSC inhib = blocks cancer stem cells. cancer stem cell-like cells viability, luminescence. AID 2717. actives 1.1% (n = 300,000). inhibition, % at 7.5 µM; in the data active = inhibition above about 75%; tested in HMLE shEcad cells
PP5 primary = blocks human protein phosphatase 5 activity | purified PP5c, OMFP substrate fluorescence | inhibition, % at 6.7 µM | actives 0.18% (n = 320,000) | AID 1987 | P53041;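 active = inhibition above the campaign's mean inhibition across all tested compounds plus 3 SD, cut at about 9.5% in these data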;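 note: 0% = DMSO only and 100% = 100 µM cantharidin control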
Active calls of the source: *; u = inconclusive; x = no result given. In the library only some 5.4% were active in any assay of this set; here they are far more common.

SMILES	ALR inh	PP1 counter	Calb FLC	CSC inhib	PP5 primary
Clc1ccc2c(N/N=C/c3cccnc3)ccnc2c1	-9	2	44	0	4
O=C(CSCc1ccc([N+](=O)[O-])cc1)NN=C1CCCCCC1	88*	-2	-14	-1	2
Cc1ccc(C)c(OCCC(=O)N2CCN(S(=O)(=O)c3cc(F)ccc3F)CC2)c1	x	-2	x	x	3
CCOc1cc(/C=N/NC(=O)c2cccc(S(=O)(=O)N3CCCC3)c2)ccc1OCC(=O)N(C)C	-9	-2	1	-5	-1
CCC(C)n1cnc2c(c1=O)c1nc3ccccc3nc1n2Cc1ccc2c(c1)OCO2 (stereo not drawn)	x	x	100*	x	x
CCn1cc(C(=O)O)c(=O)c2cc(F)c(N/N=C/c3ccccc3)cc21	-14	16*	-10	2	-2
CC1=C/C(=N\OC(=O)/C=C/c2ccccc2)C(C)=CC1=O	95*	0	28	10	-2
Cc1cccc(Nc2nc(-c3ccc(O)cc3O)cs2)n1	97*	0	4	97*	4
CN(C)/C=C1\C(=O)Nc2ccccc21	99*	1	3	3	1
N#Cc1c(-c2ccco2)nc(SCC(=O)Nc2cccc(Cl)c2)[nH]c1=O	99*	9	-2	-2	4
O=C(CCN1CCOCC1)NNC(=S)NC(=O)c1ccccc1	99*	-5	-3	-1	2
COc1ccc(/C=C2\S/C(=N/S(=O)(=O)c3cccs3)NC2=O)cc1	97*	6	-1	-2	2
Cc1ccc(-n2c(C)n[nH]c2=S)cc1	95*	0	-2	-14	-2
Cn1c(=O)n(Cc2ccc(F)cc2)c(=O)c2c1nc1n2CCCN1C1CCCCC1	-5	1	4	78*	1
Cc1ccc(NCc2n[nH]c(=S)n2-c2ccccc2)cc1	98*	-6	0	0	4
CCN(CC)C(=S)SSC(=S)N(CC)CC	97*	-2	100*	-11	3
CCc1ccc(CCC(=O)Nc2ncc(Cc3ccccc3Cl)s2)o1	x	6	26	82*	0
COc1cccc(C(=O)Nc2nc(-c3ccc4c(c3)OCO4)cs2)c1	50	4	2	16	3
Cc1cc(C(C#N)c2cccc(Cl)c2)n2ncnc2n1 (stereo not drawn)	20	5	96*	23	0
O=C(O)[C@H](Cc1ccccc1)NC(=O)N1CCN(c2ccc(F)cc2)CC1	98*	1	-1	0	-1
COc1cccc(-c2nc(CS(=O)(=O)CC(=O)Nc3ccccc3Cl)c(C)o2)c1	87*	-2	0	-11	3
O=C(NN1C(=O)c2ccccc2NC1c1ccco1)c1ccc(Br)cc1 (stereo not drawn)	-2	-3	3	-1	1
O=C(NCc1cccs1)c1cc(-c2ccc(O)cc2)on1	-5	0	-2	47	-3
Cc1cc(C)nc(SCc2ccc(C(=O)NNC(=O)Nc3cccc(Cl)c3)cc2)n1	x	7	4	111*	-3
Nc1c(-c2ccccc2)n[nH]c1-c1ccccc1	31	2	-26	x	-1
SMILES	ALR inh	PP1 counter	Calb FLC	CSC inhib	PP5 primary
Cc1nn(-c2ccccc2)c2[nH]c(=O)c(CNCC3CCCO3)cc12 (stereo not drawn)	-5	3	0	-9	1
COc1ccc(N(CC(=O)Nc2ccccc2C(=O)N2CCCC2)S(=O)(=O)c2ccccc2)cc1	-2	-1	1	-9	2
CCCN(CC1CC1)C(=O)COC(=O)c1oc2ccc(OCC)cc2c1C	-6	-5	x	-15	3
Cc1ccc(O)c(-c2cc3ccccc3[nH]2)c1	99*	1	83*	44	9
COc1cc(C(=O)ON=C2C=C(C)C(=O)C(C)=C2)cc(OC)c1OC	57	-2	13	35	2
CN=c1scc(-c2ccccc2Br)n1/N=C/c1ccc[nH]1	5	0	21	31	4
Cc1ccc(N(Cc2cc3ccccc3[nH]c2=O)S(=O)(=O)c2ccccc2)cc1	x	3	0	-1	2
C#CCOCCOCCOCCNc1nc(N2CCN(C(=O)[C@H](Cc3ccc(O)cc3)n3cc([C@@H](N)CC(C)C)nn3)CC2)nc(N2CCN(C(=O)[C@H](Cc3cc4ccccc4[nH]3)n3cc([C@@H](N)CC(C)C)nn3)CC2)n1	x	11	11	-24	1
COc1ccccc1NC(=S)NNC(=O)c1nn(C)cc1Cl	34	0	3	-9	2
COC(=O)Cc1[nH]nc2c1C(c1ccc(O)c(OC)c1)C(C#N)=C(N)O2 (stereo not drawn)	99*	-1	15	-20	-4
Cc1ccc(S(=O)(=O)NNC(=O)CCC(=O)Nc2ccccc2)cc1	9	-2	2	-7	0
CCCOc1ccc(C(=O)NNC(=S)NC(=O)c2cccs2)cc1	97*	14	93*	49	1
NC(=O)CC(NC(=O)Cc1ccc(Br)cc1)c1ccc(NC2CCCCCC2)c([N+](=O)[O-])c1 (stereo not drawn)	-3	2	-2	76*	4
CCOC(=O)N1CCN(C(=O)CSCC(=O)Nc2nc(-c3ccc(C)cc3)cs2)CC1	99*	-1	0	0	-1
N#Cc1c(NC(=O)C2CC(c3ccccc3Cl)=NO2)sc2c1CCC2 (stereo not drawn)	x	4	-4	-11	1
O=C(NNC1=NCCCCC1)Nc1ccc(Cl)cc1	1	-7	6	19	-4
CCNC(=O)Cc1ccc(Br)cc1	-17	-1	3	2	3
O=C(NC1CCCC1)C(c1ccco1)N(Cc1ccccc1)C(=O)c1csnn1 (stereo not drawn)	x	2	48	-1	0
C=CCn1c(SCc2nc3sc(C(=O)O)c(C)c3c(=O)[nH]2)nnc1-c1ccc(C(C)(C)C)cc1	98*	4	-2	-3	0
Cc1ccc(C(=O)N/N=C(/CC(=O)c2cccs2)C(F)(F)F)cc1	62	1	1	30	1
CC(C)(C)c1ccccc1OCCN1CCCC1	-3	-5	-16	-20	-1
COc1cc2ccccc2cc1C(=O)O	-11	-4	23	-5	1
Nc1ccc(N=Nc2ccccc2)c2cccnc12	x	1	35	14	6
CCCCn1c(/C=C/c2ccco2)nc2ccccc21	x	4	-16	17	1
COc1cccc(-c2sc3ccc(OC)cc3c2-c2ccc(C(N)=O)cc2)c1	-3	-4	x	-16	1
C[C@@H]1O[C@@H](Oc2c(-c3cc(O)c(O)c(O)c3)oc3cc(O)cc(O)c3c2=O)[C@H](O)[C@H](O)[C@H]1O	99*	4	-9	22	2
CC(C)c1ccc(NC2CCCN(C(=O)CCc3cnn(C)c3)C2)cc1 (stereo not drawn)	98*	x	-15	-9	x
COc1cc(OC)cc(C(=O)NCCNc2nc3cc(C)cc(C)c3cc2C#N)c1	x	5	11	77*	3
CCCOc1ccc(Cl)cc1CNc1ccccc1	98*	-2	-24	0	3
NC(=O)c1ccsc1NC(=O)COC(=O)Cc1cccc2ccccc12	97*	-3	u	-1	5
